According to PubChem BioAssay (NCATS):
Where “and” joins values, the source holds several entries; their conditions need not be identical. Equal entries are not always repeated. Results filed as inconclusive are left out. Calls of active or inactive are those of the source. Calls follow the shape of the dose curve; as a rule, active = well fitted inhibition curve with a large enough effect; inconclusive = small, poorly fitted or top-dose-only effect; inactive = flat fitted curve, though single readings scatter.

tested on: KB-3-1; assay: Cytotoxic Profiling of Annotated Libraries Using Quantitative High-Throughput Screening (AID 1296008); details: Five cell lines viability, CellTiter-Glo ATP luminescence, 48-72 h; max response: active compounds read low; also: nearly all actives have a fitted effect of over 60% in size
In short: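 Cytotoxicity was measured as CellTiter-Glo ATP luminescence, read after 10 min at room temperature. Compound treatment of the cells lasted 48 or 72 hr at 37 degrees Celsius in a qHTS format.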
% is scaled to controls: 0 for no effect and ±100 for the full control effect; potency is read from the fitted curve at half-maximal effect.

Q: How did the max response turn out when `Cc1cccc(C(C)c2cnc[nH]2)c1C` (stereo not drawn) was run?
A: 8.09% (inactive)

Q: `CNC(C)C(O)c1ccc(O)cc1` (stereo not drawn) was tested. Which max response did it give?
A: -2.38% (inactive) and -4.74% (inactive)

Q: With `CNC(=O)OCC[N+](C)(C)C` as the compound, how does the max response read?
A: 5.31% (inactive)

Q: How did the max response turn out when `c1ccc(C2(N3CCCC3)CCCCC2)cc1` was run?
A: 2% (inactive)

Q: For `CN(C)[C@@H]1C(=O)C(C(N)=O)=C(O)[C@@]2(O)C(=O)C3=C(O)c4c(O)ccc(Cl)c4[C@@](C)(O)[C@H]3C[C@@H]12`, which max response is on record?
A: 2.99% (inactive)

Q: For `CCON=O`, which max response is on record?
A: -2.91% (inactive)

Q: For `FC(F)OC(F)(F)C(F)Cl` (stereo not drawn), which max response is on record?
A: -1.37% (inactive)

Q: `O=C(C[C@@H]1NCCC[C@H]1O)Cn1cnc2cc(Br)c(Cl)cc2c1=O` was tested. Which max response did it give?
A: -0.356% (inactive)

Q: `CC(Cc1ccccc1)NC=O` (stereo not drawn) was tested. Which max response did it give?
A: 2% (inactive)

Q: `CN1[C@@H]2CC[C@H]1CC(OC1c3ccccc3CCc3ccccc31)C2` (stereo partly drawn) was tested. Which max response did it give?
A: 1.95% (inactive)

Q: With `Oc1ccc2c3c1O[C@H]1[C@@H](O)CC[C@@]4(O)[C@@H](C2)N(CC2CCC2)CC[C@]314` as the compound, how does the max response read?
A: 4.11% (inactive)

Q: `C=CCN(C1=NCCN1)c1c(Cl)cccc1Cl` was tested. Which max response did it give?
A: 1.74% (inactive)

Q: `O=C(NC(=O)c1c(F)cccc1F)Nc1ccc(Cl)c(Oc2ncc(C(F)(F)F)cc2Cl)c1` was tested. Which max response did it give?
A: -5.7% (inactive)

Q: `O=C1CN=C(c2ccccc2)c2cc(Cl)ccc2N1CC1CC1` was tested. Which max response did it give?
A: 1.41% (inactive)

Q: For `[H+].[H+].[Hg+2].[O-]B([O-])[O-].[c-]1ccccc1`, which Potency is on record?
A: 8.2 µM (active)

Q: With `CC(C)CCON=O` as the compound, how does the max response read?
A: 10.4% (inactive)

Q: How did the max response turn out when `c1cc2c(c(NC3=NCCN3)c1)CCCC2` was run?
A: -8.19% (inactive)

Q: With `CCC(=O)O[C@@](Cc1ccccc1)(c1ccccc1)[C@@H](C)CN(C)C` as the compound, how does the max response read?
A: -0.686% (inactive)
